Screening data (PubChem)
MIN6 prolif = induces beta-cell replication in MIN6 cells; 330,000 compounds, 0.29% hits; proliferation, % at 10 µM; AID 2380; MIN6 cells proliferation, ATPlite luminescence, 48 h; cells starved in 0.2% serum; 100% = growth in 10% serum;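 active = compounds whose signal lies at least 3.5 SD above the mean of all wells on their plate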
FAS-TE inh = FAS thioesterase (human) inhibition; recombinant FAS-TE, OMFH fluorogenic substrate, fluorescence endpoint; inhibition, % at 15 µM; P49327; AID 602261; 360,000 compounds, 0.67% hits;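 active = compounds whose normalised, plate-corrected inhibition of enzyme fluorescence in the single-dose primary screen is 50% or more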
p-CIP stab down = compounds decreasing mouse p/CIP protein stability; F442A p/CIP-EGFP cells, EGFP fluorescence, 16 h; decrease of EGFP signal, % at 10 µM; 290,000 compounds, 0.01% hits; AID 1984;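 active = EGFP signal decrease of at least 30% at 10 µM or well 3 SD below plate mean, unless failing retest; inactive = the rest, including hits failing retest or dose response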
GRIN3A LBD mod = modulators (binders) of human NR3A ligand-binding domain. NR3A LBD differential scanning fluorimetry, Tm shift; 0% = protein alone, 100% = glycine-bound protein. Tm shift relative to glycine control, % at 25 µM. 340,000 compounds, 2.5% hits. AID 1259313;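 active = melting temperature shift of at least 10% of the positive control shift, at one fixed dose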
MPTP inh = inhibitors of mitochondrial permeability transition pore. isolated mouse mitochondria, Ca2+ swelling absorbance, 30 min. inhibition, % at 10 µM. 360,000 compounds, 1.4% hits. AID 602449;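 active = inhibition of 50% or more, scaled per plate between neutral and stimulator controls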
A number is an active result; - = inactive; . = no result given. Compounds with a hit are over-represented: about 4.1% of the library has one in this group of screens.

SMILES	MIN6 prolif	FAS-TE inh	p-CIP stab down	GRIN3A LBD mod	MPTP inh
COc1cc(-c2coc3c(C(=O)NCc4cccc(Cl)c4)cccc23)ccc1O	.	-	.	.	-
O=c1cc(-c2ccc(O)c(O)c2)oc2ccc3ccccc3c12	-	-	.	25	-
CCOC(=O)N1CCN(C(=O)Nc2ccc3nc(C)sc3c2)CC1	-	-	-	-	-
O=C1[C@H]2[C@@H](c3ccc(F)cc3)N3C(=O)N(c4ccc(Br)cc4)C(=O)[C@@]3(Cc3ccc(Cl)cc3)[C@H]2C(=O)N1C1CCCCC1	-	93.5	-	-	-
O=C(CSc1nnc(NC(=O)C2CC2)s1)Nc1cccc(F)c1	-	-	-	14	-
COc1cc(NC(=O)c2ccnc(N)c2)cc(C(=O)Nc2cccc(C(F)(F)F)c2)c1	-	-	-	13	-
CC1(C(=O)NS(=O)(=O)Cc2ccccc2)CCN1C(=O)C1(c2ccc(Cl)cc2)CC1 (stereo not given)	.	-	.	.	-
COc1cc(NC(=O)c2cc(C)on2)cc(C(=O)Nc2cccc(C(F)(F)F)c2)c1	-	-	-	-	-
COc1cc(NC(=O)c2ccc(-c3cnn(C)c3)c3ccoc23)cc(OC)c1OC	.	-	.	.	-
COCc1ccc(C(=O)N2CCCC(N3CCN(c4ccccc4C)CC3)C2)s1 (stereo not given)	-	-	-	-	-
Cc1ccccc1S(=O)(=O)N1C(c2ccc(Cl)c(Cl)c2)CC=C(C(=O)O)C1c1cccc(Br)c1 (stereo not given)	.	.	.	.	-
CCCCC(=O)Nc1c(C)cc(C)cc1Cl	-	-	-	14	-
CCc1ccc([C@H]2[C@@H]3C(=O)C[C@@H]4C(=O)N(C)C(=O)[C@@H]4[C@@H]3CN2S(=O)(=O)c2ccc(C)cc2)cc1	.	-	.	.	-
COc1ccc2c(/C=N/NS(=O)(=O)c3ccc(C)cc3)c[nH]c2c1	-	-	-	33	-
COc1ccc(C(CC(=O)N2CCCC(C)C2)c2c(OC)cc(OC)c3c(-c4ccccc4)cc(=O)oc23)cc1 (stereo not given)	-	-	-	16	-
CN(C)c1ccc(C(C(=O)NCC2CCCO2)N(Cc2ccccc2)C(=O)c2snc(C(N)=O)c2N)cc1 (stereo not given)	8.8	-	-	-	-
CSCCC(NS(=O)(=O)Cc1ccccc1)C(=O)NNc1ccccc1 (stereo not given)	.	-	.	.	-
COc1ccc(C(=O)N/C(=C\c2ccc(Cl)cc2)C(=O)NCc2ccncc2)cc1	.	-	.	.	-
Cc1[nH]nc(-c2ccc(OCc3cnn(-c4ccccc4)c3)cc2O)c1Oc1ccc(F)cc1	-	-	-	20	-
Cc1cc(O)ccc1Nc1cc(-c2cccc(N(C)C)c2)ncn1	.	-	.	.	-
C/C(CCc1ccc2c(c1)OCO2)=N\N=C(/N)SC1CC(=O)N(c2ccc(Cl)cc2)C1=O (stereo not given)	-	-	-	16	-
COc1cccc(C(=O)/C=C/Nc2ccc(S(=O)(=O)Nc3ccc(C(C)=O)cc3)cc2)c1	-	-	-	24	-
Cc1nn(-c2ccccc2)c(C)c1/C=N/NC(=O)c1cc(-c2ccc(Cl)s2)[nH]n1	-	-	-	12	-
N#Cc1c(-c2ccc(Cl)cc2)c(-c2ccc(Cl)cc2)nn(CCOC(=O)CCC(=O)O)c1=O	.	-	.	-	-
Cc1ccc(S(=O)(=O)N[C@H](CNCc2ccccc2)C(C)C)cc1	.	.	.	.	-
SMILES	MIN6 prolif	FAS-TE inh	p-CIP stab down	GRIN3A LBD mod	MPTP inh
C/C(=N/Nc1ccc(C(=O)c2c(C)cc3ccccn23)cc1[N+](=O)[O-])c1ccc(O)cc1	.	-	.	11	-
COc1ccc(Cl)cc1C(=O)NNC(=O)c1[nH]c(C)c(C(C)=O)c1C	-	-	.	15	-
COc1ccc(-n2c(SCC(=O)Nc3ccc(C)cc3)nc(O)c(Cc3ccccc3)c2=O)cc1	-	-	-	-	-
Cc1nc2ccc(NC(=O)c3cccc(S(=O)(=O)N(C)c4ccccc4)c3)cc2s1	-	-	-	18.1	-
COc1ccc(-c2cc(C(=O)Nc3ccccc3O)c3ccccc3n2)cc1OC	-	-	-	-	-
CCCCNC(=O)CC1N=C2c3ccccc3N=C(SCC(=O)Nc3ccccc3C)N2C1=O (stereo not given)	-	-	-	18	-
O=C(N/N=C/c1ccco1)C1CC1c1ccccc1 (stereo not given)	-	-	-	-	-
COc1cccc(N2CCN(C(=O)CN3C(=O)NC(C)(c4ccc5ccccc5c4)C3=O)CC2)c1 (stereo not given)	-	-	.	19	-
COc1cc2c(-c3ccc4cc[nH]c4c3)c(-c3ccsc3)oc(=O)c2cc1OC	-	-	.	-	-
CN(C(=O)CSc1ncc(C(F)(F)F)cc1Cl)c1c(N)n(Cc2ccccc2)c(=O)[nH]c1=O	-	-	-	-	-
CCOc1cc(/C=N/NC(=O)Cc2ccc(C(F)(F)F)cc2[N+](=O)[O-])c(Br)cc1OC	-	-	-	-	-
Oc1ccc(/C=N/N(c2ccccc2)c2ccccc2)cc1O	-	-	-	-	-
Cc1nc2ccc(NC(=O)c3ccco3)cc2s1	-	-	-	16.1	-
Cc1ccc2nc(NC(=O)c3ccc(NS(=O)(=O)c4cccs4)cc3)sc2c1	-	-	-	33.0	-
COc1ccc(NC2CCCN(C(=O)c3cc4ncccn4n3)C2)cc1 (stereo not given)	-	-	-	-	-
O=C(CN1CCCCCC1)Nc1cccc([N+](=O)[O-])c1	-	-	-	-	-
O=C(NNC(=O)c1cccc2ccccc12)c1cccc(Cl)c1	.	-	.	12	-
Cc1ccccc1CN(C)CC(=O)Nc1ccccc1Oc1ccccc1	-	-	-	14	-
CC(C)(C)Cc1nnc(NC(=O)CCC2CCCCC2)s1	-	-	-	-	-
CCN(CC)C(=O)Cn1cc(S(=O)(=O)CC(=O)NCCc2ccccc2)c2ccccc21	-	-	-	15	-
Oc1c(Br)cc2oc3c(c2c1CNCc1ccccc1)CCCC3	-	-	-	-	-
Cc1ccccc1Nc1nc(N)nc(CN2CCN(C(=O)c3ccccc3)CC2)n1	-	-	-	-	-
CS(=O)(=O)Nc1cccc(NC(=O)C2Cc3c(-c4ccccc4)ccnc3O2)c1 (stereo not given)	.	-	.	.	-
CCOC(=O)c1c(-c2ccc(OC)cc2)oc2cc(Br)c(O)cc12	-	-	-	13	-
Cc1nc(C)c(CCNC(=O)c2ccc(C(F)(F)F)cc2)s1	-	-	-	16.3	-
SMILES	MIN6 prolif	FAS-TE inh	p-CIP stab down	GRIN3A LBD mod	MPTP inh
COc1ccc([N+](=O)[O-])cc1NC(=S)Nc1ccccc1	-	-	-	-	-
COC(=O)[C@@H]1C[C@@]2(O)[C@@H](O)[C@@H](O)[C@@H](O)C[C@H]2N1Cc1ccc(C(F)(F)F)cc1	-	-	-	-	-
O=C(Nc1ccc2c(c1)OCCO2)C1c2ccccc2OCC(=O)N1CCc1ccccc1 (stereo not given)	.	-	.	.	-
COc1ccc(OCC(=O)Nc2ccc(NC(=O)c3cccs3)cc2)cc1	-	-	-	32	-
O=C(/C=C\c1ccccc1)Nc1ccc(NC(=O)c2ccco2)cc1	-	-	-	25	-
CC(=O)Nc1ccc(NS(=O)(=O)c2ccc(C)cc2)c([N+](=O)[O-])c1	-	-	-	-	-
Nc1c(C(=O)Nc2ccccc2)c2nc3ccccc3nc2n1CCCN1CCOCC1	-	-	-	18	-
O=C1c2ccccc2C(=O)N1CCCc1cn(C[C@H]2CC[C@H](Cn3cc(CCCN4C(=O)c5ccccc5C4=O)nn3)O2)nn1	.	-	.	-	-
Cc1ccc(NC(=O)c2cc(-c3ccccc3)n[nH]2)cc1	-	-	-	10.3	-
CC(=O)Nc1ccc(Br)c2ccccc12	-	-	-	-	-
